Experimental data reported in the supplement of paper PMC3334620.
Whole data set: some 33,000 sequences, median “E-score (-0.5 to 0.5)” near -0.032, cut for the highest 2% near 0.36. Only a selection was taken, and the highest values are over-represented in it overall.

These sequences were tested against T1, Sko1 (UniProt Q02100) (assay: PBM E-score (8-mer binding enrichment) (E-score (-0.5 to 0.5)); higher = stronger / more preferred TF binding). Details: protein concentration: 200 nM; construct: GST-full length.
T1 sequence: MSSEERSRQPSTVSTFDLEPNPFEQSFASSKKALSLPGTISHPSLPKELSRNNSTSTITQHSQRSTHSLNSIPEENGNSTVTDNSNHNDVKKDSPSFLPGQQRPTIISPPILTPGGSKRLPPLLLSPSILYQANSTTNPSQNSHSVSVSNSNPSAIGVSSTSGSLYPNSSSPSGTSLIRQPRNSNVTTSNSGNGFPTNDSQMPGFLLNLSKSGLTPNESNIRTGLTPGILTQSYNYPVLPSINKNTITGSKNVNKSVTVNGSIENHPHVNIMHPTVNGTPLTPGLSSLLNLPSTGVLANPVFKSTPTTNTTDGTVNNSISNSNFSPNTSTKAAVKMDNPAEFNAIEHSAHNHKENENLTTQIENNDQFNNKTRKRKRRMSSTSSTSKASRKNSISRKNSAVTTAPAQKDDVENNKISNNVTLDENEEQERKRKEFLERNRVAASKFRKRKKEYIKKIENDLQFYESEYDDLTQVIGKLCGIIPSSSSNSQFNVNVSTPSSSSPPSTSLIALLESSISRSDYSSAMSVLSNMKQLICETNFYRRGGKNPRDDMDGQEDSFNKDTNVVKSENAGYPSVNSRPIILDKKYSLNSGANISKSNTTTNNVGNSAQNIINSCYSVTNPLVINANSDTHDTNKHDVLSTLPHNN
Method: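 Universal 'all 10-mer' protein binding microarrays (Agilent AMADID 015681) probed with GST-tagged S. cerevisiae TFs (full-length or DBD) made by in vitro transcription/translation (PURExpress), about 100-200 nM. Bound TF was detected with fluorescent anti-GST. Each ungapped 8-mer (which stands for itself and its reverse complement) is scored by the PBM enrichment score (E-score), a modified Wilcoxon-Mann-Whitney statistic from -0.5 to +0.5, computed with the Universal PBM Analysis Suite. Scale: above 0.35 generally sequence-specific binding.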

Sequence	PBM E-score
GGCACGTA	0.395
CTGTCGGC	-0.148
CTTCCCGC	-0.0138
ACGTGTCA	0.378
CCGTATAG	-0.115
CGTATGGC	0.348
ATGCGTAG	0.3
ACTCTCAA	-0.00162
AGTACGTG	0.365
ACCTTGTG	-0.0718
ATAACGTC	0.425
CGCCTGAC	0.0438
CAGCATGC	-0.0382
GACACCAC	-0.0851
CGACGTCC	0.169
CTCGGCGA	-0.0899
GGTCAGGA	-0.245
CAAGTACG	0.135
ACGTCTCC	0.322
GTGACACA	0.145
ATGCAAAC	0.108
GGGCAGAC	-0.242

Sequence	PBM E-score
CCCTGGAC	-0.188
CTCACGCA	0.28
AGACGTCA	0.484
TACTAGAA	0.124
CTTCGTAA	0.287
AACACGTA	0.459
AGTCAGAC	-0.203
GCCCGTCA	-0.00134
CGTGGCGA	0.0528
CCACGTGA	0.339
TAAACGGA	-0.0437
AACTTTAG	0.247
ACGTGAGT	0.331
CAACGTAC	0.326
AGTATTTC	0.108
AAGGTAAG	-0.00253
GCTGCGTA	0.308
CTTCGTTA	0.161
CCGTCACC	0.101
ACGACGTG	0.365
ACCGTCAG	-0.0341
GTACGGCA	0.0279

Sequence	PBM E-score
ACCCACGA	-0.0425
ATGCTCGA	0.00694
AACTCTAT	-0.186
TATACGCA	0.411
TCCCAAGA	-0.166
AACGCGTA	0.287
CCGCTCAC	-0.0552
ACGTAGCA	0.412
CACATACG	0.276
AAACGTCC	0.13
AGATGCAC	-0.0198
AGATGACG	0.476
CACGCACC	0.115
AACCCAGC	-0.247
GGCCGTCA	-0.184
TCACAACA	0.251
ACCATACT	-0.0266
GCATAAAC	0.166
AGAATGAG	0.0649
CCAGAGAC	-0.251
AAGACGTC	0.419
CCAGTCTA	-0.255

Sequence	PBM E-score
CAACGTGA	0.182
CGCGTACG	0.401
ACTGAAGT	-0.0247
CGCGACTA	-0.0528
GCGTGTAC	0.227
ACCTGAGC	0.0188
ATTACGCG	0.431
TACACGAA	0.251
ACTTCTAA	-0.0244
ATGTGACG	0.44
AGTACGAA	0.312
CGTACGAA	0.269
GCGGCATA	0.0318
TCCTAACA	0.0335
GGAAAACC	-0.128
CGCGCTGC	-0.147
CGCCAGGC	-0.227
GCGCCATA	0.0343
ACACCTTG	0.00022
AACAGAGG	-0.205
AGTGTGGG	-0.197
AATATGAT	0.254

Sequence	PBM E-score
AAGACGCT	-0.168
GAGCTAGA	-0.11
CTGTATGA	-0.0143
AGTATGCA	-0.0795
ATTTAGTA	0.25
CCTACGGC	-0.34
GCGGAATA	0.0622
AATGTCGG	0.0603
GGTCACCA	-0.28
ACGACGGA	0.0966
AACGTTAT	0.368
ACATTACG	0.425
GTAACTTA	0.262
CTGCCATA	-0.0751
TCGCTTAA	-0.0032
AGATACGA	0.208
GCACGTGA	0.387
ACACTACT	-0.0134
CCCCAACC	-0.062
ACCGGTGG	-0.404
CGCCTACC	-0.145
CCGTCTAC	0.0306
